From PubChem BioAssay AID1852 (Sanford-Burnham Center for Chemical Genomics, 2009)
In all, about 2,500 compounds went through this assay and about 1,100 (44%) were called active.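 How the source made its calls: active means inhibition above 50% at 4 µM in the single-point screen; inactive means inhibition of 50% or less.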 The set was probably picked from earlier hits. Some of the results follow.

Experiment: TNF-a-driven NF-kB reporter inhibitors, primary screen, selectivity assay for NOD1/NOD2 signaling inhibitor project, cell-based, HEK293T NF-kB-Luc, luminescence (AID 1852)
Conditions: TNF-a induced, 14 h, at 4 µM, hits give high values

SMILES	inhibition
O=C(CCl)Nc1cc(-c2ccccc2)nn1-c1ccccc1	-25.8% (inactive)
O=C(CCl)c1cc2c3c(c1)CC(=O)N3CCC2	90.7% (active)
O=c1c2c(nc3c(-c4cccc(Br)c4)c[nH]n13)CCCC2	83% (active)
COc1cc(CNc2ccc3[nH]c(=O)[nH]c3c2)ccc1OCc1c(F)cccc1Cl	49.2% (inactive)
COc1ccc(Cl)cc1/C=C/c1ccc2cccc(O)c2n1	47.4% (inactive)
COc1ccc(NC(=O)c2ccc(-c3ccccc3)cc2)cc1NS(=O)(=O)c1ccc(F)cc1	59.9% (active)
Cc1ccc(CSC(Nc2ccc(F)cc2)=C(C#N)C#N)cc1	74.6% (active)
COc1ccccc1NC(=O)C1CCCN(S(=O)(=O)c2ccc3c(c2)CC(C)N3C(C)=O)C1 (stereo not drawn)	47.2% (inactive)
CCOc1ccc(-c2nnc(NC(=O)c3ccc(OCC(C)C)c(OC)c3)o2)cc1	105% (active)
C=CCn1nc([N+](=O)[O-])nc1Sc1cccc2cccnc12	95.9% (active)
Cc1cc(Cl)c(S(=O)(=O)N2CCCCCC2)cc1OCC(=O)NC1CCCCC1	55.3% (active)
CC(C)(C)C1C/C(=C/c2ccccn2)C(=O)/C(=C/c2ccccn2)C1 (stereo not drawn)	103% (active)
CCn1nc(C)c(NC(=O)/C=C/c2ccc(OC)c(COc3ccc(Br)cc3)c2)c1C	38.5% (inactive)
COc1ccc(CCNC(=S)NC2CCN(Cc3ccccc3)CC2)cc1OC	43.5% (inactive)
CN(c1ccccc1)S(=O)(=O)c1ccc(NC(=O)c2nc(S(C)(=O)=O)ncc2Cl)cc1	60.4% (active)
NC(=O)c1sc2nc3c(c(-c4ccccc4)c2c1N)CCC3	96.6% (active)
C/C(=N\NC(=O)c1cccc2ccccc12)c1ccccn1	103% (active)
N#Cc1c2ccc(O)cc2n2ccccc12	70% (active)
O=C(N/N=C/c1c(O)ccc2ccccc12)c1ccc(Br)o1	34.2% (inactive)
CCN(CC)S(=O)(=O)c1ccc2[nH]cc(C(=O)NCCC3=CCCCC3)c(=O)c2c1	38.4% (inactive)

SMILES	inhibition
COc1ccccc1Nc1nc(N)nc(CCl)n1	28% (inactive)
Cc1nc2ccccc2c(C)c1C(=O)c1ccc(F)cc1	66% (active)
O=C(CCl)N(c1ccccc1)c1c[nH]c2ccccc12	103% (active)
O=C(COc1ccc2ccccc2c1)Nc1ccc(Br)cc1C(=O)O	-2.8% (inactive)
Cc1oc(-c2cccc3ccccc23)nc1CN1CCN(c2ncnc3ccccc23)CC1	43% (inactive)
COc1ccc(-c2cc(N)n(S(=O)(=O)c3c(F)c(F)c(F)c(F)c3F)n2)cc1OC	83.8% (active)
COC(=O)CCn1nnc(-c2ccc(C(C)C)cc2)n1	71.7% (active)
C/C(=N\NC(=O)c1cc(Cl)ccc1O)c1ccc(Br)s1	48% (inactive)
CC(=O)c1cn(CCOc2cc(C)ccc2C)c2ccccc12	60.4% (active)
Cc1cc(C(=O)Nc2c(C)nn(Cc3c(Cl)cccc3Cl)c2C)no1	-34.2% (inactive)
Cc1cccc(C(=O)Nc2sc3c(c2C(=O)O)CCCC3)c1	-8.5% (inactive)
COc1ccc(C(=O)c2c(C(F)(F)F)oc3c2C(=O)c2ccccc2C3=O)cc1	100% (active)
O=C(CCl)N(Cc1ccccc1)c1ccccc1	89.7% (active)
O=C(NNC(=O)c1cc(-c2ccccc2)nn1-c1ccccc1)c1ccccc1	11.9% (inactive)
Cc1oc2c(c1C(=O)c1ccccc1)C(=O)C(=O)c1ccccc1-2	104% (active)
CC(=O)Nc1ccc(SCC(=O)c2cc(C)n(Cc3cccs3)c2C)cc1	-119% (inactive)
Cc1c(C(=O)N2CCN(Cc3ccc4c(c3)OCO4)CC2)sc2ncnc(N3CCN(c4ccccc4)CC3)c12	98.5% (active)
O=C(COc1ccc(Cl)cc1)Nc1nc(-c2ccc(S(=O)(=O)N3CCOCC3)cc2)cs1	26.4% (inactive)
COc1cccc(N2CCN(c3ncnc4c3cnn4-c3ccc(C)cc3C)CC2)c1	102% (active)
c1cc(-c2nnc3sc(C4CCCCC4)nn23)ccn1	57.5% (active)

SMILES	inhibition
O=C(CCl)Nc1cc(S(=O)(=O)N2CCCCCC2)ccc1Cl	17.6% (inactive)
Cc1onc(-c2ccccc2)c1C(=O)Nc1ncc([N+](=O)[O-])s1	48.5% (inactive)
O=[N+]([O-])c1cccc(S(=O)(=O)Nc2nc3ccccc3nc2Nc2cccc(S(=O)(=O)N3CCCCC3)c2)c1	97.6% (active)
COc1ccc(Nc2nc(C(=O)N3CCc4ccccc4C3)cs2)cc1	20.3% (inactive)
CCOC(=O)c1c(C)[nH]c(C)c1C(=O)CSc1nc2ccccc2c(=O)n1-c1ccc(CC)cc1	-1.6% (inactive)
CC(C)=CCc1c(O)cc2oc3c(CC=C(C)C)c(O)c(O)c(CC=C(C)C)c3c(=O)c2c1O	15.6% (inactive)
Cc1ccc(N=c2oc3cc(O)ccc3cc2C(N)=O)cc1	72.5% (active)
COCCn1c(C)cc(C(=O)COc2ccc(C)nc2[N+](=O)[O-])c1C	79.2% (active)
CC(=O)c1ccc(-n2c(C)c(C(C)=O)c3cc(O)ccc32)cc1	50.8% (active)
O=C(NCCc1ccccc1)c1ccc2c(c1)OCCO2	48.5% (inactive)
CCOc1ccc(-c2nc(CSCC(=O)N3CCN(c4cccc(OC)c4)CC3)c(C)o2)cc1	49.3% (inactive)
CC1(C)CC(N2CCCC2)=CC(=[N+]2CCCCCC2)C1	34% (inactive)
Cc1ccc(NS(=O)(=O)c2ccc(C(=O)N3CCN(c4ncccn4)CC3)cc2)cc1	61.5% (active)
CC(=O)NCCC(=O)N1CCc2c([nH]c3ccccc23)C1c1cccc(Cl)c1 (stereo not drawn)	6.2% (inactive)
COCCn1c(C)cc(C(=O)COC(=O)c2cccc(O)c2)c1C	81.1% (active)
O=C(NC1CCCCC1)C(c1cccnc1)N(C(=O)CCl)c1cccc(Cl)c1 (stereo not drawn)	75.7% (active)
CC[n+]1c(C=C2C=C(C)OC(C)=C2)sc2ccccc21	57.8% (active)
CCOc1ccccc1NC(=O)CSc1nnc(Cc2cccn2C)n1-c1ccc(F)cc1	56.8% (active)
